# Laboratory results reported in ChEMBL document CHEMBL3433997, “St. Jude Leishmania screening dataset” (2016).
# Target: Glucose transporter (Leishmania mexicana) (UniProt O61059)
# Experiment: ST_JUDE_LEISH: Cytotoxicity at 2uM final concentration against transgenic Leishmania Mexicana promastigotes LmGT2 that are glucose transport deficient and complemented with the L. Mexicana glucose transporter 2. Activity is measured by DNA content using SYBR green in vitro
# Format: functional
row,SMILES,inhibition [%]
1,COc1ccc(NC(=O)/C=C/c2ccccc2Cl)cc1OCCN1CCC(O)(c2ccc(Cl)c(C(F)(F)F)c2)CC1,7.73
2,CC(C)NCc1ccc(-c2cccc(-c3nc4ccccc4[nH]3)c2)cc1,10.3
3,CN1CCN(CCCN(Cc2ccc(-c3cccc(CNCc4ccc5c(c4)OCO5)c3)cc2)C(=O)NCCc2ccccc2)CC1,3.58
4,O=C(Nc1cccc(Cl)c1Cl)N[C@H]1CCN(CCCCCNC(=O)C2CC2c2ccc(Cl)c(Cl)c2)C1 (stereo not given in full),1.19
5,CC(C)CNCc1cccc(-c2cccc(CN(CCCN3CCN(C)CC3)C(=O)CCC3CCCC3)c2)c1,4.38
6,O=C(Nc1cccc(OC2CCN(Cc3ccccc3)CC2)c1)c1ccc([N+](=O)[O-])cc1,4.55
7,CCc1cccc(OCCCON2C(=N)N=C(N)NC2(C)C)c1,8.16
8,CCc1c(CCNCCCCCCNCCc2ccc(Br)cc2)ccc(OC)c1OC,103
9,CC(NCC(O)Cn1c2ccccc2c2ccccc21)c1ccccc1 (stereo not given),-1.46
10,O=C(N/C(=C/c1cccc([N+](=O)[O-])c1)c1nc2ccccc2[nH]1)c1cccc(Br)c1,-0.27
11,COc1ccc(-c2cccc(NC(=O)c3ccc(F)cc3)c2)cc1CN1CCCN(C)CC1,7.43
12,CCn1c(SCc2ccc(F)cc2)nc2sc3c(c2c1=O)CCN(C)C3,0.64
13,CCOc1ccc(C(=O)Nc2cc(Br)c3c(c2)CNCC3)cc1C#N,5.78
14,CCc1ccc(NC(=O)C=NNC(=N)N)cc1,1.17
15,Clc1cc(Cl)cc(Nc2ccnc(Nc3cc(Cl)cc(Cl)c3)n2)c1,2.57
16,COc1ccc2nccc([C@@H](O)CN3CCC(NCc4cc5ccc(Cl)cc5[nH]4)CC3)c2c1,4.6
17,COc1ccc(C(=O)N2CCc3cc4nccc(N5CCN6CCC[C@H]6C5)c4cc32)cc1,4.3
18,CC(Nc1ccc2c(c1)CCC2)C(=O)Nc1cc(C(F)(F)F)ccc1N1CCOCC1 (stereo not given),11.1
19,O=C(/C=C/c1ccc(Cl)cc1)NCCCCCN1CCN(C(=O)Nc2ccc(Cl)c(C(F)(F)F)c2)CC1,3.42
20,COc1ccc(NC(=O)[C@H](Cc2ccccc2)Nc2cc(C)nc(NCCOc3ccccc3)n2)cc1,2.55

row,SMILES,inhibition [%]
1,COc1ccc(-c2ccc(NC(=O)c3ccc(Cl)cc3)cc2)cc1CN(C)CCO,-0.68
2,N=C(NCc1ccccc1)Nc1nc(-c2ccc(OCCCn3ccnc3)cc2)cs1,15.5
3,Cc1[nH]c(C)c(-c2ccc(-c3ccccc3Cl)nc2)c(=O)c1Br,-0.05
4,COc1ccc2nccc([C@@H](O)CN3CCC(NCc4ccc5c(c4)NC(=O)C(C)(C)O5)CC3)c2c1,3.18
5,CCCCCCCc1c(C)nc2ccccc2c1O,2.82
6,Cc1ccc(-c2nnc(Nc3ccc(OCC(N)=O)cc3)c3ccccc23)cc1S(=O)(=O)NCC1CCCO1 (stereo not given),2
7,CCCCN(Cc1cnccc1-c1ccc(Br)cc1)c1ccc(C(O)(C(F)(F)F)C(F)(F)F)cc1,0
8,COc1ccccc1-n1c(SCC(=O)Nc2ccccc2F)nc2cccnc21,2.25
9,Cc1cccc2nc(-c3ccc(-c4cccc(CN5CCCC5CN)c4)cc3)[nH]c12 (stereo not given),1.07
10,Cc1ccc(C(=O)Nc2ccc(Cl)c(N3CCN(CCc4ccccc4)CC3)c2)cc1,6.51
11,COc1ccccc1Nc1nc(C)cc(NCc2ccc(-n3ccnc3)cc2)n1,3.48
12,Cc1cccc2nc(-c3ccc(-c4cccc(NC(=O)Nc5ccc6c(c5)OCO6)c4)cc3)[nH]c12,3.3
13,Cc1noc(C)c1-c1ccc2c(Nc3ccccc3C(C)(C)C)c(C(=O)NCc3ccccc3)cnc2c1,3.62
14,COc1cccc(CN2CCCC(OC(c3ccccc3)c3ccccc3)C2)c1O (stereo not given),0.05
15,O=[N+]([O-])c1ccc2nc(Nc3ccc(Cl)c(Cl)c3)c(Nc3ccc(Cl)c(Cl)c3)nc2c1,1.69
16,O=c1cc(NCCCNCc2cccc(SC(F)(F)F)c2)[nH]c2ccccc12,3.15
17,COc1ccc2nccc(N3CCC(NCCNCc4cc5c(cn4)OCCO5)C3)c2n1 (stereo not given),3.54
18,CC(C)NCc1ccc(-c2cccc(NC(=O)c3cccc(Cl)c3)c2)cc1,10.7
19,COc1ccc(NC(=O)Nc2ccc(-c3cccc(-c4nc5ccccc5[nH]4)c3)cc2)cc1,2.89
20,Cc1cccc(C(=O)NC(NC(=S)Nc2ccc([N+](=O)[O-])cc2)C(Cl)(Cl)Cl)c1 (stereo not given),-0.6
